High-throughput results (PubChem)
MITF TRPM1 HTS: MITF TRPM1 promoter activation in melanoma cells. activation, % at 12.5 µM. SK-MEL-5 TRPM1-promoter luciferase, 24 h; % of positive control, neutral wells = 0. hit rate 0.75% among 300,000. AID 588334;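 active means mean activation of at least 80% with every replicate also reaching 80%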
Wnt act: activates Wnt/beta-catenin signaling in a reporter cell assay. activator, plate reader. activation, % at 9.35 µM. hit rate 1.2% among 300,000. AID 743398; in the data active means activation above about 30%, passing the limit was not always enough
AF4-AF9 inh: inhibitors of human MLL-AF4/AF9 interaction; P42568; AlphaScreen, biotin-AF4 peptide binding to FLAG-AF9; inhibition, % at 10 µM; hit rate 0.47% among 350,000;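 active means every replicate reaching a set inhibition limit, whatever the replicate mean, cut at about 25% in these data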
Target sequence (P42568 whole entry, looked up): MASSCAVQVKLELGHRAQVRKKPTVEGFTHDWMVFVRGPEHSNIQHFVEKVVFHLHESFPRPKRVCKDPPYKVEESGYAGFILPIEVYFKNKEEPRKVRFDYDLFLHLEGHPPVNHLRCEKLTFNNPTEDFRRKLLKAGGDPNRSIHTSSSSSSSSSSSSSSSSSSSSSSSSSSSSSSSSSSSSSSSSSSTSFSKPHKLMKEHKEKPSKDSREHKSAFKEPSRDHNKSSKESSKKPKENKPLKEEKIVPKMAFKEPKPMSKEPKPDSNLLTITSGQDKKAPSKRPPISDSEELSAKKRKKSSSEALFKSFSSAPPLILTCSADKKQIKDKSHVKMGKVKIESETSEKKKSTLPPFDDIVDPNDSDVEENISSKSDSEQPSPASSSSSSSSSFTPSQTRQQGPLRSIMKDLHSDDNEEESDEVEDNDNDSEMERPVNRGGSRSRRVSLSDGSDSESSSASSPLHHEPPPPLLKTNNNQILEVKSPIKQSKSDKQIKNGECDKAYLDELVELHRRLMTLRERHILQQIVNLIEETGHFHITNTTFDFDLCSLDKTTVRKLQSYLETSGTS
rRNA inh HTS: inhibits bacterial ribosomal RNA function over humanized ribosomes; E. coli WT GFP vs humanized-ribosome RFP mutants, fluorescence, 24 h; active compounds read low; DMSO median 0, no signal -100; GFP signal change (wild-type ribosome), % (test concentration not listed); hit rate 1.6% among 350,000; AID 720706;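 active means significant combined selectivity score with lowered wild-type GFP, culture density cut under 30%, mutant RFP and density less affected; inactive means any of these conditions unmet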
esBAF inh: blocks esBAF chromatin remodeling in mouse ES cells | reporter increase, % at 12.5 µM | hit rate 2% among 350,000 | Bmi1-luciferase knock-in reporter, 24 h; 100% = twice the neutral-well signal | AID 602393; in the data active means activation above about 40%;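 further: a rise in the Bmi1 reporter signal indicates esBAF inhibition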
A number is an active result; n = inactive; u = inconclusive; x = no result given. Compounds with a hit are over-represented: about 3.7% of the library has one in this group of screens.

SMILES	MITF TRPM1 HTS	Wnt act	AF4-AF9 inh	rRNA inh HTS	esBAF inh
Cc1ccc(C(=O)Cn2nnc3ccccc32)cc1C	110.2	47.0	x	x	n
COc1ccc(CCNC(=S)NCCc2c[nH]c3ccccc23)cc1	n	n	n	-33	x
COCC(=O)Nc1ccc2c(c1)[C@@H]1C[C@@H](CC(=O)NCc3ccccc3F)O[C@H](CO)[C@@H]1O2	x	x	n	n	n
CCN(C(=O)CSc1nc2ccccc2o1)C1CCS(=O)(=O)C1 (stereo not drawn)	n	n	n	n	n
COc1ccc(C(=O)CCc2ccccc2)cc1	98	n	n	n	48
COc1ccc(-c2cc(-c3ccccc3O)[nH]n2)cc1OC	x	x	x	x	87
COc1ccc(NC(=O)Nc2ccc(OC)cc2)cc1	n	x	x	x	59.9
CC(=O)c1ccc(NC(=O)c2noc3c2CCCCC3)cc1	89	x	x	x	n
Cc1ccc2nc(-c3ccc(NC(=O)CNC4CC4)cc3)sc2c1	n	n	n	n	x
CC1=NN(C(N)=S)C(=O)C1N=Nc1c(Cl)cc([N+](=O)[O-])cc1Cl (stereo not drawn)	n	n	n	-26	n
C=CCNC(=O)C1CCN(c2nc(C)cc(-c3ccccc3)n2)CC1	n	n	n	x	56
CN(C)CCCn1c(=O)n(C2CCCCC2)c(=O)c2c3c(sc21)CCCCC3	n	n	28	n	n
CC(C)n1c(-c2cccnc2)nc2cnccc21	n	n	x	x	n
Cc1noc(C)c1NC(=O)Nc1ccc2c(c1)CC(=O)N([C@H](C)CO)C[C@H](C)[C@H](CN(C)Cc1ccc(-c3ccccc3)cc1)O2	x	x	n	n	n
O=C(O)c1ccc2c3n(nc2c1)-c1ccc(Cl)cc1CO3	x	36	n	n	x
C[C@@H](NC(=O)C[C@H]1C[C@@H]2c3cc(NS(=O)(=O)c4ccc(F)cc4)ccc3O[C@@H]2[C@@H](CO)O1)c1ccccc1	x	x	n	n	n
Cc1ccc2nc(-c3ccccc3)c(Cc3cccc(Cl)c3)n2c1	x	41	n	x	u
O=c1[nH]c2ccccc2nc1-c1cccs1	x	43	x	x	68
CC(C)C(=O)Nc1cccc(-c2nc3ccccc3o2)c1	n	x	x	x	41.3
COc1cccc2c(=O)ccoc12	n	x	x	x	x
CCc1ccc(NC(=O)NC2CCCCCCC2)cc1	95	n	n	n	58
COc1cc(C)ccc1OCc1cc(C(=O)NC(C)Cn2cncn2)no1 (stereo not drawn)	123	n	n	n	78
Cc1cccc(NC(=O)Nc2ccc(Cl)c(Cl)c2)n1	n	n	n	-26.0	n
CCC(=O)Nc1cccc(-c2nc3ccc(C)cc3o2)c1	x	38.0	n	n	n
O=C(Nc1ccc2c(c1)OCO2)N1C[C@@H]2N[C@H](C1)C2c1ccc(-c2ccccc2)cc1 (stereo partly drawn)	x	x	31	n	x
SMILES	MITF TRPM1 HTS	Wnt act	AF4-AF9 inh	rRNA inh HTS	esBAF inh
COc1ccc2c3c([nH]c2c1)[C@@H](CO)N(C(=O)C1CC1)CC31CN(C(=O)NC(C)C)C1	x	x	n	n	x
O=C(NC12CC3CC(CC(C3)C1)C2)c1ccc(-c2ccccc2Cl)o1	n	n	x	x	45
O=C(c1ccc2c(=O)n3c(nc2c1)CCCCC3)N1CCCCC1	n	n	n	n	n
CC(C)c1ccc(/C=C2\SC(=S)N(CCC(=O)N3CCCCC3CCO)C2=O)cc1 (stereo not drawn)	n	n	n	n	n
C=CCNC(=O)C1CC(=O)N(c2ccc(OCC(=O)Nc3ccccc3)cc2)C1 (stereo not drawn)	u	u	x	x	53.0
CCOC(=O)C1=C(C)NC(=S)NC1c1cc(C)sc1C (stereo not drawn)	n	n	n	n	n
Cc1noc(C)c1-c1ccc(C(=O)NCc2ccco2)c2occc12	x	n	n	n	n
CC(=O)Nc1ccc(NC(=O)C2Cc3c(-c4ccc5c(c4)OCO5)ccnc3O2)cc1 (stereo not drawn)	x	n	n	n	n
CO[C@@H]1CN(C)C(=O)c2cc(NC(=O)Nc3c(C)noc3C)ccc2OC[C@H](C)N(CCC(F)(F)F)C[C@@H]1C	x	x	n	n	n
C[C@@H]1CN([C@H](C)CO)C(=O)c2cc(NC(=O)c3ccncc3)ccc2O[C@@H]1CN(C)S(=O)(=O)c1cn(C)cn1	x	x	n	n	n
Cc1ccc(NC(=O)/C(Cl)=C\c2ccccc2)cc1	n	n	n	n	n
OCCCn1c(-c2ccccc2)csc1=Nc1ccccc1	n	n	45	n	n
CC1(C)Cc2nc3sc4c(NCCO)ncnc4c3cc2CS1	n	n	x	n	n
O=C(CNC(=O)c1cccs1)c1ccc(Br)cc1	123	n	n	n	n
O=C(Cc1cccnc1)N1CC(=O)N2[C@H](CO)[C@@H](c3ccc(C4=CCCCC4)cc3)[C@@H]2C1	x	x	n	n	x
NC(Cc1ccccc1)c1csc(NC(=O)c2cccc(OC(F)(F)F)c2)n1 (stereo not drawn)	x	n	n	n	n
